# In the library only some 3.5% were active in any assay of this set; here they are far more common.
# FBW7 act – activators of human E3 ligase FBW7. AlphaScreen FBW7–phospho-cyclin E peptide binding, activator screen. AID 1259310. normalized activity (activation), % at 26.1 µM. hit rate 0.13% among 650,000; in the data active means normalized activity above about 1.9%;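 further: purified mutant Fbw7 with reduced substrate affinity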
# MITF primary – blocks human microphthalmia-associated transcription factor | AlphaScreen MITF homodimerization, bead proximity signal | inhibition, % at 2.6 µM | hit rate 0.91% among 650,000 | O75030; in the data active means inhibition above about 50%;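 further: 0% = vehicle wells with protein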
# GPR151 activ – activators of human GPR151 | AID 1508602 | Q8TDV0 | activation, % at 11.2 µM | PathHunter beta-arrestin GPR151 cells, luminescence | hit rate 1% among 650,000; in the data active means activation above about 4.9%;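 further: 0% = median of compound wells and 100% = cells with positive control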
# Target sequence (Q8TDV0 whole entry, looked up): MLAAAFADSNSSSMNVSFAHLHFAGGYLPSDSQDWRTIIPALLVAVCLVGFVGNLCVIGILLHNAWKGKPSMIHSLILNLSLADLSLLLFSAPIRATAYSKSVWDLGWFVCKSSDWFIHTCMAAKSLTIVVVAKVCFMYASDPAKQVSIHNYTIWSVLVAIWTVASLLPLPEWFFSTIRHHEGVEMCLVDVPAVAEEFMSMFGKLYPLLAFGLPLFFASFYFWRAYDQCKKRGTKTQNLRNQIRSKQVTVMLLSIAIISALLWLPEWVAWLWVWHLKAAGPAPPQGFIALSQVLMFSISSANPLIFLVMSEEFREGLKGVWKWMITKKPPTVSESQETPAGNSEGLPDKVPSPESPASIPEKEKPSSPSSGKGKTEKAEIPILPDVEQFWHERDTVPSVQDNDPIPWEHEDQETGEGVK
# TEAD-YAP block – TEAD-YAP interaction inhibition; HEK-TIYL cells, TEAD-Gal4/YAP UAS-luciferase luminescence; hit rate 1.4% among 640,000; inhibition, % at 9.12 µM; in the data active means inhibition above about 32%;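 further: 0% = median of test compound wells and 100% = reference inhibitor wells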
# MITF confirm – human MITF inhibition, confirmation. shares compounds with MITF primary. AlphaScreen MITF homodimerization, biotin/His-MITF beads. inhibition, % at 2.6 µM. hit rate 16% among 4,700. AID 1259372;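 active means inhibition above a cutoff derived from the DMSO control wells, cut at about 28% in these data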;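 further: 0% = MITF dimer wells with DMSO only; inhibitors lower the bead chemiluminescence by keeping MITF from dimerizing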
# AS interf DR – counter-screen: compounds optically interfering with AlphaScreen; AID 1259373; shares compounds with MITF primary; IC50, µM; hit rate 6% among 480; AlphaScreen optical interference counterscreen, cell-free; call rule not given here
# AS interf ctr – AlphaScreen optical interference, counter-screen; shares compounds with MITF primary; LysRS AlphaScreen counterscreen, signal interference, triplicate; inhibition, % at 2.6 µM; hit rate 7.6% among 4,700; AID 1259376;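 active means inhibition above a cutoff derived from the DMSO control wells, cut at about 30% in these data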
# * = called active by the depositor; . = no result given.
SMILES,FBW7 act,MITF primary,GPR151 activ,TEAD-YAP block,MITF confirm,AS interf ctr,others
Cc1ccc(-c2cc(C(=O)Nc3nnc(C)s3)c3ccccc3n2)s1,0,65*,1,7,5,11,
Cc1oc(-c2ccccc2Cl)nc1CSCC(=O)NC1CCCC1,0,6,2,-4,.,.,
Cc1ccc(OCCN2CCN(C)CC2)c([N+](=O)[O-])c1,0,76*,2,-10,-9,0,
CCCS(=O)(=O)N1CCN(Cc2ccc(OC)c(OC)c2)CC1,0,53*,1,3,6,17,
COC(=O)C(=Cc1ccc(OC)c(C(=O)O)c1)C(=O)OC,0,63*,0,-8,-16,-8,
CCOc1ccc(NC(=O)COc2cccc3ccc(N4CCCC4)nc23)cc1,0,-5,-1,-9,.,.,
Oc1ccc(CNc2cccc(F)c2)c2cccnc12,-1,62*,-1,55*,98*,100*,
CS(=O)(=O)N1CCN(Cc2ccccc2C(F)(F)F)CC1,0,71*,-1,0,-1,5,
Cc1cc(C)c(OCCOCCNC(C)C)c(C)c1,0,41,2,-3,.,.,
COc1cccc(-c2cc(=O)c3ccccc3o2)c1N,0,-11,-2,-53,.,.,
CC(=O)c1ccc(NC(=O)c2sc3ncn(CC(=O)N4CCCC(C)C4)c(=O)c3c2C)cc1 (stereo not given),0,3,-1,4,.,.,
Ic1ccc(OCCCNC2CCCC2)cc1,0,9,1,13,.,.,
COc1ccc2ccccc2c1CN1CCN(C(=O)c2ccncc2)CC1,0,65*,-1,-11,-5,-4,
C=CCc1ccc(OCCN(C)C)c(OC)c1,-1,82*,1,-1,2,15,
CCOc1cc(N2CCOCC2)c(OCC)cc1NC(=O)c1cccc([N+](=O)[O-])c1C,0,-1,3,4,.,.,
COc1ccc(C(=O)Nc2cc([N+](=O)[O-])ccc2OC)cc1,0,-11,2,1,.,.,
O=C(CNCCC1=CCCCC1)Nc1ccccc1N1CCOCC1,0,77*,-1,0,-15,1,
COc1ccc2[nH]c3c(=O)n(CCCCC(=O)NC(C)C)c(=S)[nH]c3c2c1,1,9,0,0,.,.,
O=C1CNS(=O)(=O)c2ccccc2N1,1,59*,0,-6,16,13,
CCN(C(=O)c1cc2c(=O)n3cccc(C)c3nc2n1C)c1ccccc1,1,53*,0,12,-3,8,
CC(=O)Nc1nc(NC(C)=O)nc(-c2ccccn2)n1,-1,44,2,8,.,.,
CC(=O)c1cccc(NC(=O)COc2ccc(C(C)(C)C)cc2)c1,0,0,1,1,.,.,
O=C(NCCN1CCOCC1)Nc1ccccc1-c1ccccc1,0,12,2,3,.,.,
CC1CCc2c(nc3ncnn3c2N2CCCC2)C1 (stereo not given),0,-4,-1,-15,.,.,
CCN(CC)c1nc(NCc2ccccc2)nc(Nc2ccc3ncccc3c2)n1,0,15,2,-3,.,.,
SMILES,FBW7 act,MITF primary,GPR151 activ,TEAD-YAP block,MITF confirm,AS interf ctr,others
COc1ccc(CN2CCN(S(=O)(=O)c3ccc([N+](=O)[O-])cc3)CC2)cc1,0,53*,0,-2,15,15,
CCOC(=O)C1CCCN(CCc2ccccc2)C1 (stereo not given),0,59*,2,5,-11,-5,
O=C(/C=C/c1ccco1)Nc1cccc(NC(=O)/C=C/c2ccco2)n1,0,82*,-1,-48,49*,1,AS interf DR=>6.7
COc1ccc(CN2CCN(Cc3ccc(C(F)(F)F)cc3)CC2)cc1,0,86*,1,7,6,14,
Oc1ccccc1-c1cn2cc(Cl)ccc2n1,0,9,-2,-41,.,.,
O=C(COc1ccc(F)cc1)N/N=C/c1cccc2cccnc12,0,59*,-1,11,28*,86*,
Cc1nc2sccn2c1CN1CCCC(c2ncncc2-c2ccccc2Cl)C1 (stereo not given),0,-1,2,-16,.,.,
Cc1cc(C)nc(NNC(=S)NC(=O)c2cc3ccccc3oc2=O)n1,0,17,-2,8,.,.,
Cc1cc(Cl)c(OCCN2CCNCC2)c(Br)c1,0,76*,3,-13,-5,-7,
Cc1ccc(C(=O)Nc2ccc(C(F)(F)F)oc2=O)cc1C,0,6,-1,1,.,.,
CCCCCCOc1ccc(NC(=O)C2CC(=O)N(CC)C(=NCC)S2)cc1 (stereo not given),0,-17,-1,-1,.,.,
Cc1ccccc1NC(=O)CC(C)S(=O)(=O)c1cc2c(cc1C)NC(=O)CO2 (stereo not given),0,8,2,-7,.,.,
O=c1c(=O)n(Cc2ccccc2F)ccn1Cc1ccccc1,0,2,-1,-1,.,.,
c1ccc(COc2ccc(OCCN3CCNCC3)cc2)cc1,0,70*,2,-11,6,-4,
CCC(=O)c1ccc2cc(OC)ccc2c1,0,82*,2,-13,1,13,
O=c1[nH]c2ccccc2n1CN1CCOCC1,0,90*,2,-3,5,11,
CCOC(=O)c1c(C)n(-c2ccc(C)cc2)c2ccc(OCC(O)CN3CCN(CCO)CC3)cc12 (stereo not given),0,86*,-1,-6,17,6,
Cc1ccc(C(C)(C)C)c(OCCN2CCN(C)CC2)c1,0,77*,0,-11,13,15,
COc1cc(Nc2cc(C)nc(Nc3cccnc3)n2)cc(OC)c1OC,0,24,0,0,.,.,
COc1cc(CNC(=O)Cn2nc(C(F)(F)F)c(Br)c2C)cc(OC)c1,0,20,0,3,.,.,
Clc1cccc(N2CCN(Cc3ccco3)CC2)c1,0,22,-1,-13,.,.,
CCc1cc(=O)oc2cc(OC)c(Cl)cc12,0,88*,1,8,0,-1,
CC(=O)/C=C1\N(C)c2ccccc2C1(C)C,0,10,1,-10,.,.,
COc1cc(CN2CCC(N3CCCC3)CC2)cc(OC)c1OC,0,58*,0,3,-6,-6,
CC(C)c1cccc(C(C)C)c1NC(=O)CNCCO,0,53*,0,-1,4,4,
O=C(CN1CCN(S(=O)(=O)c2ccc(Br)cc2)CC1)Nc1cc(C(F)(F)F)ccc1Cl,0,-9,0,0,.,.,
CN(C)CCN(C)Cc1ccccc1F,0,53*,1,-2,-2,-2,
Cc1ccc(C)n1C(CC(=O)O)c1ccsc1 (stereo not given),0,80*,1,4,68*,11,AS interf DR=>6.8
